In PubChem BioAssay (EPA / NIEHS):
Calls of active or inactive are those of the source. Rule for the calls: active = hit-call score of the fitted dose curve at least 0.9, where 1 is the maximum; inactive = score below 0.9.

test: APR_HepG2_MitoMass_1hr: Apredica 1-hour HepG2 Assay for Mitochondrial Mass (AID 2282674); settings: high-content imaging, actives raise or lower the signal
Procedure: APR_HepG2_1hr is a cell-based, multiplexed-readout assay that uses HepG2, a human liver cell line, with measurements taken at 1 hour after chemical dosing in a 384-well plate.APR_HepG2_MitoMass_1hr is one of 10 assay component(s) measured or calculated from the APR_HepG2_1hr assay. It is designed to make measurements of cell phenotype, a form of morphology reporter, as detected with fluorescence intensity signals by HCS Fluorescent Imaging technology.Data from the assay component APR_HepG2_MitoMass_1hr was analyzed into 1 assay endpoint. This assay endpoint, APR_HepG2_MitoMass_1hr, was analyzed with bidirectional fitting relative to DMSO as the negative control and baseline of activity. Using a type of morphology reporter, gain or loss-of-signal activity can be used to understand changes in the signaling. Furthermore, this assay endpoint can be referred to as a primary readout, because this assay has produced multiple assay endpoints where this one serves a signaling function. To generalize the intended target to other relatable targets, this assay endpoint is annotated to the cell morphology intended target family, where the subfamily is organelle conformation.
Cells were treated with dimethyl sulfoxide (DMSO) as a solvent control at a final concentration of 0.5% v/v or with compounds in DMSO with a resulting final DMSO concentration of 0.5% v/v. Compound treatment was done at concentrations of 0.39, 0.78, 1.56, 3.12, 6.24, 12.5, 25, 50, 100, and 200 uM in duplicate on each plate. Cells were treated with compounds for 1, 24, or 72 hr. Carbonyl […] m-chloro-phenylhydrazone (CCCP) and taxol were used as positive controls for mitochondrial function and cytoskeletal stability, respectively; DMSO served as the negative control for this experiment. Cells were fixed by the direct addition of 50 uL formaldehyde in Hank's Balanced Salt Solution (HBSS) to a final concentration of 3.7%. After incubation in the fixation medium for 30 min at room temperature (293-298 K), cells were rinsed twice with HBSS and treated with cell permeabilization buffer (16 uL of 0.5% Triton X-100) for 10 min at room temperature (293-298 K) before labeling. For mitochondrial membrane potential and mitochondrial measurements, pre-fixed cells were incubated with 50 uL of MitoTracker Red CMXRos (Invitrogen) at a concentration of 250 nM for 30 min before fixation. In the remaining cases, post-fixed cells were labeled by incubation with a multiplexed mixture of primary antibodies in HBSS for 60 min at room temperature (293-298 K) to detect immunoreactivity of c-Jun (1:500), phospho-histone H3 (1:100), phospho-histone H2A.x (1:200), p53 (1:400), alpha-tubulin (1:200) and Hoechst 33342 (2 ug/mL). Cells were labeled for multiplexed imaging on two separate plates: a) Hoechst 33342, MitoTracker Red, phospho-histone H3, and alpha-tubulin, and b) Hoechst 33342, phospho-histone H2A.x, and c-Jun. A final rinse with HBSS (50 uL) was performed before analysis. The primary and secondary antibodies for the proteins were phospho-histone H3 (rabbit anti-phospho-histone H3 and FITC-donkey anti-rabbit IgG), phospho-histone H2A.x (mouse anti-phospho-histone H2A.x and FITC-donkey anti-mouse IgG), c-Jun (rabbit anti-phospho-c-Jun and Cy3-donkey anti-rabbit IgG), p53 (sheep anti-p53 and Cy5-donkey anti-sheep IgG), alpha-tubulin (mouse anti-alpha-tubulin and Cy5-donkey anti-mouse IgG). These antibodies are available as the CellCiphr HepG2 assay kit (Millipore).Digital images of each well were captured using a Cellomics ArrayScan VTI (Thermo Scientific Cellomics) (0.8 NA objective, 0.63x optical coupler, and XF-93 filter set) at 20x magnification. The images were acquired using the autofocus feature of the ArrayScan instrument, which entails the following steps. First, the camera focuses on channel 1 (Hoechst 33342), where nuclei are identified. Second, a Z offset of 1 um is used for capturing mitochondria (MitoTracker Red). Third, a Z offset of -2 um is used for capturing the cytoskeleton (tubulin). […]

Row | Compound | outcome
1 | CNc1cnn(-c2cccc(C(F)(F)F)c2)c(=O)c1Cl | inactive
2 | COc1cccc(C(=O)NN(C(=O)c2cc(C)cc(C)c2)C(C)(C)C)c1C | inactive
3 | CON=C(C(=O)OC)c1ccccc1CON=C(C)c1cccc(C(F)(F)F)c1 | inactive
4 | C=C(C)[C@H]1Cc2c(ccc3c2O[C@@H]2COc4cc(OC)c(OC)cc4[C@@H]2C3=O)O1 | inactive
5 | CC(C1CC1)C(O)(Cn1cncn1)c1ccc(Cl)cc1 (stereo not given) | inactive
6 | COc1cc(OC)nc(Sc2cccc(Cl)c2C(=O)O)n1 | inactive
7 | C#CCC1=C(C)C(OC(=O)C2C(C=C(C)C)C2(C)C)CC1=O (stereo not given) | inactive
8 | CCOP(=O)(OCC)Oc1cc(C)nc(C(C)C)n1 | inactive
9 | CCOP(=O)(NC(C)C)Oc1ccc(SC)c(C)c1 (stereo not given) | inactive
10 | Cc1ccn2nc(S(=O)(=O)Nc3c(F)cccc3F)nc2n1 | inactive
11 | CC1(C(=O)Nc2ccc(O)c(Cl)c2Cl)CCCCC1 | inactive
12 | CCCSP(=O)(OCC)SCCC | inactive
13 | O=c1ccc(=O)[nH][nH]1 | inactive
14 | CN(C)NC(=O)CCC(=O)O | inactive
15 | CC1=NNC(=O)N(/N=C/c2cccnc2)C1 | inactive
16 | CN(C)C(=O)Nc1cccc(C(F)(F)F)c1 | inactive
17 | CCOC(=O)CC(SP(=O)(OC)OC)C(=O)OCC (stereo not given) | inactive
18 | CC(=NC#N)N(C)Cc1ccc(Cl)nc1 | inactive
19 | CC(C)[C@H](C(=O)O[C@H](C#N)c1cccc(Oc2ccccc2)c1)c1ccc(Cl)cc1 | inactive
20 | CCC(CC)Nc1c([N+](=O)[O-])cc(C)c(C)c1[N+](=O)[O-] | inactive

Row | Compound | outcome
21 | CC(C)=CC1C(C(=O)OCN2C(=O)C3=C(CCCC3)C2=O)C1(C)C (stereo not given) | inactive
22 | FC(F)C(F)(F)OCC(Cn1cncn1)c1ccc(Cl)cc1Cl (stereo not given) | inactive
23 | CCCOCC(=Nc1ccc(Cl)cc1C(F)(F)F)n1ccnc1 | inactive
24 | CCOP(=S)(OCC)OC(Cl)C(Cl)(Cl)Cl (stereo not given) | inactive
25 | CNC(=O)Oc1cccc2c1OC(C)(C)O2 | inactive
26 | O=C(O)c1cc(Oc2ccc(C(F)(F)F)cc2Cl)ccc1[N+](=O)[O-] | inactive
27 | Cc1cc(C2CC2)nc(Nc2ccccc2)n1 | inactive
28 | CCOP(=S)(OCC)SCCSCC | inactive
29 | S=C1NCCN1 | inactive
30 | CCCOc1nn(C(=O)NS(=O)(=O)c2ccccc2C(=O)OC)c(=O)n1C | inactive
31 | COP(=O)(NC(C)=O)SC (stereo not given) | inactive
32 | CCc1cccc(CC)c1N(COC)C(=O)CCl | inactive
33 | C[Si](Cn1cncn1)(c1ccc(F)cc1)c1ccc(F)cc1 | inactive
34 | CCCSP(=O)(OCC)Oc1ccc(Br)cc1Cl (stereo not given) | inactive
35 | CCCCSP(=O)(SCCCC)SCCCC | inactive
36 | CSc1nnc(C(C)(C)C)c(=O)n1N | inactive
37 | CCNc1nc(Cl)nc(NC(C)(C)C#N)n1 | inactive
38 | CCC(=O)Nc1ccc(Cl)c(Cl)c1 | inactive
39 | CCOP(=S)(OCC)Oc1cc(C)nc(C(C)C)n1 | inactive
40 | CC(COc1ccc(Oc2ccccc2)cc1)Oc1ccccn1 (stereo not given) | inactive
